In PubChem BioAssay (EPA / NIEHS):
The source made the active and inactive calls. How the source made its calls: active means hit-call score of the fitted dose curve at least 0.9, where 1 is the maximum; inactive means score below 0.9.

Read-out: Collagen III, COL3A1 (gene 1281)
Experiment: BSK_hDFCGF_CollagenIII: BioMAP Diversity Plus: hDFCGF Assay for Collagen III Biomarker Activity (AID 2283056)
Settings: primary human foreskin fibroblasts; actives raise or lower the signal
Method: BSK_hDFCGF is a cell-based, multiplexed-readout assay that uses foreskin fibroblast, a human skin primary cell, with measurements taken at 24 hours after chemical dosing in a 96-well plate.BSK_hDFCGF_CollagenIII is an assay component measured in the BSK_hDFCGF assay. It measures Collagen antibody related to regulation of gene expression using ELISA technology.Data from the assay component BSK_hDFCGF_CollagenIII was analyzed into 1 assay endpoint. This assay endpoint, BSK_hDFCGF_CollagenIII, was analyzed with bidirectional fitting relative to DMSO as the negative control and baseline of activity. Using a type of binding reporter, gain or loss-of-signal activity can be used to understand changes in the signaling as they relate to the gene COL3A1. Furthermore, this assay endpoint can be referred to as a primary readout, because this assay has produced multiple assay endpoints where this one serves a signaling function. To generalize the intended target to other relatable targets, this assay endpoint is annotated to the cell adhesion molecules intended target family, where the subfamily is collagen.
The levels of cell surface (or secreted, indicated by the prefix "s") biomarker endpoints were measured by ELISA. Overt cytotoxicity to cells in confluent adherent cultures (all systems other than the BT system) was assessed by measuring total protein levels using sulforhodamine B (SRB) staining in parallel cultures at the time of biomarker measurements, indicated as SRB endpoints. For proliferation assays for adherent cell types, individual cell types are cultured at sub-confluence and relative cell numbers quantified by SRB staining at time points optimized for each system (48 h: 3C and CASM3C systems; 72 h: BT and HDF3CGF systems; 96 h: SAg system). SRB was performed by staining cells with 0.1% SRB after fixation with 10% TCA and reading wells at 560 nm.Viability and proliferation of PBMC (T cells) was quantified by Alamar Blue reduction for the SAg and BT systems. For PBMC viability (referred to as PBMC Cytotoxicity within the assay endpoint names), cells were plated (75,000/well in a 96-well plate) and then chemical samples added for 1 h before addition of activators, SEB and TSST-1 (20 ng/mL final concentration each). Cells were incubated for 90 h. Then, Alamar Blue (20 uL/well) (Invitrogen, Cat DAL1100) was added for 6 h, and the plates were read with a fluorescence microplate reader at 546/580 nm (excitation/emission). For PBMC proliferation, cells were plated and activated as above but incubated for only 16 h prior to addition of Alamar Blue. Plates were read after 6 h.

Row | Compound | outcome | AC50
1 | Cc1ccc(C)c(O)c1C | inactive | –
2 | Cc1ccc(N(C)C)cc1 | inactive | –
3 | NC(=O)Cn1c(=O)cc(CCN2CCN(c3nccc4sccc34)CC2)c2ccc(F)cc21 | inactive | –
4 | Cc1cccc([N+](=O)[O-])c1C | inactive | –
5 | CCCCCCOCCO | inactive | –
6 | CC=Cc1ccc(O)c(OC)c1 | inactive | –
7 | COc1ccc2c(c1)c(CC(=O)O)c(C)n2C(=O)c1ccc(Cl)cc1 | – | 20 µM (active)
8 | O=C(OCCCCCOC(=O)c1ccccc1)c1ccccc1 | inactive | –
9 | COc1cc(S(=O)(=O)O)c(C)cc1N=Nc1c(O)ccc2cc(S(=O)(=O)O)ccc12 | inactive | –
10 | Cc1ccccc1Cl | inactive | –
11 | Cc1ccc2ncccc2c1 | inactive | –
12 | NS(=O)(=O)c1cc2c(cc1Cl)NCNS2(=O)=O | inactive | –
13 | C=CCOC(=O)c1ccccc1C(=O)OCC=C | inactive | –
14 | CN[C@H]1CC[C@@H](c2ccc(Cl)c(Cl)c2)c2ccc(S(N)(=O)=O)cc21 | – | 20 µM (active)
15 | Cc1ccc(Cl)cc1 | inactive | –
16 | CCCCCCC(=O)OCC | inactive | –
17 | Cc1cc(=O)[nH]c(=S)[nH]1 | inactive | –
18 | FC(F)(F)C(F)(F)C(F)(F)C(F)(F)C(F)(F)C(F)(F)CCI | inactive | –
19 | CC(=O)Oc1ccccc1C(=O)O | inactive | –
20 | O=c1c(O)c(-c2ccc(O)c(O)c2)oc2cc(O)cc(O)c12 | inactive | –

Row | Compound | outcome | AC50
21 | CC(=O)C(C)=CC1C(C)=CCCC1(C)C (stereo not given) | inactive | –
22 | CC1=C(/C=C/C(C)=C/C=C/C(C)=C/CO)C(C)(C)CCC1 | inactive | –
23 | Cc1c(C(=O)O)c(O)cc2c1C(=O)c1c(O)c([C@@H]3O[C@H](CO)[C@@H](O)[C@H](O)[C@H]3O)c(O)c(O)c1C2=O | inactive | –
24 | CCCCCCCCCCCCCCCCCC(=O)O | inactive | –
25 | O=C(N[C@@H](Cc1ccccc1)[C@@H](O)C(=O)N1C[C@@H](O)[C@@H](O)C1)c1cc2cc(Cl)ccc2[nH]1 | inactive | –
26 | COC(=O)c1ccc(O)cc1 | inactive | –
27 | Nc1nc(N)c2nc(CNc3ccc(C(=O)N[C@@H](CCC(=O)O)C(=O)O)cc3)cnc2n1 | inactive | –
28 | CCCCCC(=O)O | inactive | –
29 | Nc1ccc(S(=O)(=O)c2ccc(N)cc2)cc1 | inactive | –
30 | Oc1ccc2ccccc2c1N=Nc1ccccc1 | inactive | –
31 | C[Si]1(C)O[Si](C)(C)O[Si](C)(C)O[Si](C)(C)O1 | inactive | –
32 | CCc1c(C(=O)NN2CCCCC2)nn(-c2ccc(Cl)cc2Cl)c1-c1ccc(Br)cc1 | – | 0.483 µM (active)
33 | CC(C)(C)c1cc(O)c(C(C)(C)C)cc1O | – | 9.11 µM (active)
34 | CNC(=O)[C@H]1O[C@@H](n2cnc3c(NCc4cc(Cl)ccc4OCc4cc(C)no4)ncnc32)[C@H](O)[C@@H]1N | inactive | –
35 | CCCCCCCCCCCCCCCC | inactive | –
36 | NCC1(Cc2noc(=O)[nH]2)CCCCC1 | inactive | –
37 | COc1ccc(S(=O)(=O)N2C(=O)[C@@](c3ccccc3OC)(N3C[C@H](O)C[C@H]3C(=O)N(C)C)c3cc(Cl)ccc32)c(OC)c1 | inactive | –
38 | C[C@]12C=CC(=O)C=C1CC[C@@H]1[C@@H]2C(=O)C[C@@]2(C)[C@H]1CC[C@]2(O)C(=O)CO | inactive | –
39 | CN1CCCC1=O | inactive | –
40 | CCCCCCCCCCCCCO | – | 12.9 µM (active)
